One may read the inhibition as the drop in the measured response relative to a control, in per cent.

Each structure is given as a SMILES string. Among all 340,000 compounds or so, about 3,300 (0.97%) were called active. Many of the other results were omitted from the sample, so actives are more common in it than they were. Unmarked numbers belong to inactive results.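 The calls were made as follows: active = inhibition above the mean over all tested compounds plus 3 SD (cut at about 30% in these data); inactive = the rest.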

This test deals with Platelet-activating factor acetylhydrolase 2, cytoplasmic (Homo sapiens) (UniProt Q99487). As to the kind of experiment: PAFAH2 enzyme inhibitors, primary screen, biochemical, fluorescence polarization, human (AID 492956).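 Also: inhibitors block probe labeling of enzyme so polarization drops; 0% = enzyme with DMSO and 100% = wells lacking PAFAH2 protein.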 To be noted: recombinant PAFAH2, FP-rhodamine activity probe, at 3.39 µM, active compounds read high.
For the molecule `Cc1cc(C)cc(C(=O)OCC(=O)NCCNC(=O)COC(=O)c2cc(C)cc(C)c2)c1`, the inhibition is 3.14%. As for `O=C1NC(c2ccc(-c3ccccc3[N+](=O)[O-])o2)C(C(=O)c2ccc(Cl)cc2)C(O)(C(F)(F)F)N1` (configuration not stated), the figure is 1.45%; as for `Cc1ccc(NS(=O)(=O)c2cn(C)c(=O)n(C)c2=O)c(C)c1`, 1.4%; as for `CCc1cc(=O)oc2c(C)c(OCC(=O)N3CC[C@@]4(O)CCCC[C@H]4C3)ccc12`, -2.6%. For `O=C(COC(=O)c1ccc[nH]c1=O)Nc1ccc2c(c1)OC(F)(F)O2` the value was -3.01%; for `CC(C)COC(=O)n1c(=O)oc2ccc(S(=O)(=O)N3CCCCC3)cc21`, 67.9% (active); for `FC(F)(F)c1nc(-c2ccccc2)ncc1-c1nnnn1-c1ccccc1`, 10.3%.

For `COc1ccc(C2=NN(c3ccccc3)C(c3cccs3)C2)cc1` (configuration not stated), the inhibition was 6.25%. For `COc1ccc(SCc2noc(C(=O)NCC3CCCO3)c2C(=O)O)cc1` (configuration not stated) the value was 0.7%; for `COc1nc(N=C(N)N)nc2c(C)cccc12`, 6.78%. For `CC(C)[C@H](NC(=O)N1CCn2c1nc1ccccc12)C(=O)NCc1ccc2c(c1)OCO2` the value was -3.27%; for `CCN(CC)c1ccc(NC(=O)CCc2nnc3ccc(N4CCCCC4)nn23)c(C)c1`, 1.19%; for `COc1cccc(NC(=O)CN(C)C(=O)/C=C/c2cc(OC)ccc2OC)c1`, 1.18%. For `N#CCC(=O)Nc1ccc(C(=O)OCC(=O)Nc2sc3c(c2C#N)CCCC3)cc1` the value was -11.9%; for `CCc1cc(CNC(=O)CC2C(=O)NCCN2Cc2ccccc2C(F)(F)F)on1` (configuration not stated), -1.63%. With `N#Cc1ccc(C(=O)OCC(=O)NC(=O)NC2CCCCC2)cc1`, the inhibition is 6.68%. Turning to `Cc1cc(=O)n2nc(N3CCCC3C(=O)NCCCN3CC(C)CC(C)C3)sc2n1` (configuration not stated), the inhibition was -2.55%. As for `O=C(Nc1ccc(Cl)cc1)C1c2cccc[n+]2CC(=O)N1Cc1ccc2c(c1)OCO2` (configuration not stated), the figure is 43.6% (active); as for `CCC(=O)N(Cc1ccccc1)c1ccccn1`, -1.23%.

Consider `CN(CC(=O)Nc1cccc(F)c1)C(=O)CC1CCCC1`, for which the inhibition is 0.25%. As to `O=C(Nc1ccc(S(=O)(=O)N2CCCCC2)cc1)C1CC(=O)N(c2ccc(F)cc2)C1` (configuration not stated), the inhibition was -0.7%. `Cc1cc(C)cc(NC(=O)COC(=O)c2cc(C)oc2C)c1`: the inhibition is 60.9% (active).

As to `COCCNC(=O)/C(C#N)=C/c1cccc(OCc2ccccc2)c1`, the inhibition was 30.2% (active). For `CN(C)C(=O)c1ccc(NC(=O)COC(=O)c2cc3c(s2)CCCCC3)cc1` the value was 22.8%. For `CCCCN(C(=O)/C=C/c1ccco1)c1c(N)n(CC(C)C)c(=O)[nH]c1=O` the value was -7.37%.

For the molecule `CC(=O)Nc1ccc(SC[C@H](Cc2ccccc2)N2CC[C@@H](C)CCC2=O)cc1`, the inhibition was 1.61%. For `N/C(Cc1ccc([N+](=O)[O-])cc1)=N\OC(=O)C1CCCCC1` the value was 18.1%.

As for `CNC(=O)c1sc(NCc2ccccc2OC)nc1C`, the inhibition was -0.38%. Consider `COc1ccc(NC(=O)COC(=O)c2ccc(NS(=O)(=O)/C=C/c3ccccc3)cc2)cc1`, for which the inhibition is 75.8% (active). For `CCCCCn1c(=O)[nH]c2cc(C(=O)NCCCN3CCCCC3C)ccc2c1=O` (configuration not stated) the value was -5.12%; for `NS(=O)(=O)c1ccc(NC(=O)COC(=O)c2c3c(nc4ccccc24)/C(=C\c2ccc4c(c2)OCO4)CCC3)cc1`, -39.4%. For `Cc1cc(C(=O)OCC(=O)Nc2ccccc2Cl)c(C)o1` the value was 45.1% (active); for `O=C(COC(=O)c1c(Cl)cccc1Cl)Nc1cccc(S(=O)(=O)NC2=NCCCCC2)c1`, 8.12%; for `Cc1nc([N+](=O)[O-])nn1C12CC3CC(CC(Br)(C3)C1)C2`, 4.57%.

As to `CCCCn1c(O)c(N=NC(=O)Cn2c(C(F)(F)F)nc3ccccc32)c2ccccc21`, the inhibition was -3.07%.

`COc1ccc(C(=O)Nc2cccc(/C=C(/CCC(=O)O)c3nc4ccccc4s3)c2)cc1`: the inhibition was -4.68%.

On to `Cc1ccccc1Nc1nc(N)nc(CSc2ccccc2)n1`, for which the inhibition is 3.88%. Regarding `COC(=O)C1=C(C)NC(=S)NC1c1ccc(OCC(=O)N2CC(C)OC(C)C2)c(OC)c1` (configuration not stated), the inhibition was -0.58%. For `O=c1cc(O)c(-c2cccc(C(F)(F)F)c2)c(Cl)[nH]1` the value was -1.33%; for `C=CCOCCN(C)C1=NS(=O)(=O)c2ccccc21`, -9.33%. With `COc1cccc(NC(=O)[C@H](Cc2c[nH]c3ccccc23)NC(=O)[C@@H]2Cc3ccccc3CN2)c1`, the inhibition was 4.49%. For `CCOc1ncccc1C(=O)OCC(=O)Nc1cccc(S(=O)(=O)N2CCCCCC2)c1` the value was 60% (active); for `Cc1oc2cc([N+](=O)[O-])c(O)c([N+](=O)[O-])c2c1C(=O)c1ccc(Br)cc1`, 8.04%. For `S=C(NCc1ccco1)NCc1ccccc1Cl` the value was 2.25%; for `Cc1ccc(C(=O)NCC(=O)OCC(=O)NC2CCCCCCC2)cc1`, -6.95%; for `Cc1cc(C)c2nc(NC(=O)C3CCCO3)sc2c1` (configuration not stated), -3.31%.

On to `CCO/C=C1\C(=O)N(c2ccc(OCC)cc2)C(=O)c2ccccc21`, for which the inhibition was 5.93%. As for `Cc1ccc(OCC(=O)N2CCN(S(=O)(=O)c3ccc(Cl)s3)CC2)cc1C`, the figure is 6.03%; as for `O=C(OCC(=O)N1CCN(c2ccccc2)CC1)c1ccc([N+](=O)[O-])s1`, 35.3% (active). As for `OCC[C@H]1C[C@H](O)[C@@H](O)[C@]2(Cc3ccccc3CO2)O1`, the figure is 8.82%; as for `CCOc1cc(-c2conc2N)cc(OCC)c1OCC`, -0.29%; as for `C/C(=N\OCC(=O)Nc1ccc(Br)cc1)c1cccs1`, -0.72%. For `CC1CC(C)CN(C(=O)COC(=O)c2ccc3ncsc3c2)C1` (configuration not stated), the inhibition was 9.71%.

As for `Cc1ccc(-n2nc(N)c3c(=O)oc(N(C)C)nc32)cc1`, the inhibition is 55.9% (active). For `O=C(COC(=O)c1cccnc1Cl)Nc1ccc(S(=O)(=O)N2CCOCC2)cc1` the value was -2.28%; for `COc1ccc(C(CC(=O)N2CCN(c3ccccc3)CC2)c2c(O)cc(OC)cc2OC)cc1` (configuration not stated), 1.97%; for `O=C(Oc1cccc(C(=S)N2CCOCC2)c1)c1cccc(Cl)c1`, 5.91%. As for `Cc1cc(C)c2oc(C(=O)Nc3ccc(S(=O)(=O)Nc4nccc(C)n4)cc3)cc(=O)c2c1`, the figure is -3.63%; as for `Cc1cccc(C(=O)OCC(=O)Nc2sc3c(c2C#N)CCC3)c1`, 3.15%. Take `COCc1c(C(=O)OCc2c(C)noc2C)oc2ccccc12`: the inhibition was -5.34%. For `O=C(COC(=O)C1CCCCC1)Nc1ccc([N+](=O)[O-])cc1` the value was 59.7% (active). For the molecule `O=C(COC(=O)c1ccccc1SCC(=O)N1CCCC1)Nc1ccccc1OC(F)F`, the inhibition was 49.4% (active). As for `COCCNC(=O)Nc1ccc2nc(-c3ccco3)c(-c3ccco3)nc2c1`, the figure is 35.8% (active); as for `Cc1ccn2c(=O)nc(SCC(=O)NCc3ccc4c(c3)OCO4)nc2c1`, -12.4%; as for `CCCc1cc(=O)n2[nH]c(C)c(-c3ccc(Cl)cc3)c2n1`, 4.35%.

For `Cc1ccc(NC(=O)COC(=O)CNC(=O)c2ccc(Cl)cc2Cl)cc1S(=O)(=O)N1CCOCC1`, the inhibition is -3.69%. For `O=C(COC(=O)c1cc([N+](=O)[O-])ccc1NCc1ccccc1)NC1CCCCC1` the value was 9.35%. For `COc1ccc(NC(=O)CC(NC(C)c2ccccc2)C(=O)O)cc1` (configuration not stated) the value was 35.8% (active); for `O=C(C1CCN(S(=O)(=O)Cc2ccccc2)CC1)N1CCCc2ccccc21`, -7.5%; for `CN1CCC(OC(=O)COc2ccc(Cl)cc2Cl)CC1`, -2.95%. For `O=S(=O)(NC1CC1)c1ccc(Cl)cc1` the value was 6.44%; for `O=C(COC(=O)c1cccnc1Cl)NC12CC3CC(CC(C3)C1)C2`, 86.5% (active). As for `COc1ccc(S(=O)(=O)N2CCOCC2)cc1NC(=O)CSc1cc(C)ccc1C`, the inhibition is 2.32%. For `CCOC(=O)c1c(-c2ccccc2)oc2cc(Br)c(O)c(C=O)c12` the value was 6.96%; for `COC(=O)c1onc(-c2c(OC)cc(OC)cc2OC)c1C(=O)OC`, -0.23%; for `COc1cccc(NC(=O)COC(=O)/C=C/c2ccco2)c1`, 71.4% (active). As for `O=C(COC(=O)CNC(=O)C1CCCCC1)Nc1cccc(F)c1`, the figure is -0.43%. For `CN(C)S(=O)(=O)c1cccc(NC(=O)COC(=O)c2cc(=O)[nH]c(=O)[nH]2)c1` the value was 0.25%; for `O=C(OCC(=O)N1CCCCC1)c1ccc(OC(F)(F)F)cc1`, 5.16%.

On to `O=C(COC(=O)c1ccc(Br)o1)NC12CC3CC(CC(C3)C1)C2`, for which the inhibition was 26.2%. For `COc1ccc(-c2nnc(SCC(=O)Nc3cccnc3Cl)n2C)cc1` the value was 0.74%.

As to `O=C(COC(=O)/C=C/c1cccs1)NC1CCCCC1`, the inhibition was 80.5% (active). As for `COc1ccc(CCn2ccc(O)c(Cc3ccc(Cl)cc3Cl)c2=O)cc1OC`, the figure is -2.38%; as for `COc1cc(/C=C/C(=O)OCC(=O)c2ccccc2)cc(OC)c1OC`, 18%.

For the molecule `CCCCCC(=O)N1CCN(S(=O)(=O)c2ccc3c(c2)OCCCO3)CC1`, the inhibition is 6.58%. For `C=CCOc1ccc(/C=C/C(=O)OCC(=O)NCC2CCCO2)cc1` (configuration not stated) the value was 29.2%. In the case of `CC(C)(C)NC(=O)CSc1nnc(NC(=O)CCc2ccccc2)s1`, the inhibition is 0.99%.

For the molecule `Cc1cc(F)ccc1NC(=O)C(C)n1c2ccccc2c2nc(=O)cc(C)n21` (configuration not stated), the inhibition is -0.36%.

On to `O=C(COC(=O)c1ccc(F)cc1)NCCCc1ccccc1`, for which the inhibition was 21.2%. As for `O=C(NC1CCCCC1)n1c(=O)oc2cc(S(=O)(=O)N3CCCCC3)ccc21`, the inhibition was -3.36%. In the case of `COc1cccc(C(=O)n2ccc(-c3cccs3)n2)c1`, the inhibition is 31.8% (active). As to `CN(Cc1ccccc1)C(=O)C(=O)c1cn(CC(=O)N2CCCC2)c2ccccc12`, the inhibition was 5.94%.

Values taken from PubChem BioAssay AID492956 (The Scripps Research Institute Molecular Screening Center, 2010).
